Sm TGR block: S. mansoni TGR enzyme inhibition; AID 485364; 360,000 compounds, 3% hits; Potency, µM (titrated, usually from 114 µM), without a hit: at the highest dose activity change, negative = inhibition, actives largely listed as inhibitors; purified TGR, DTNB reduction, TNB absorbance 405 nm; further: potency means the concentration at half of the fitted maximal effect; nearly all actives have a fitted effect of over 60% in size
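Kinetic colorimetric format: TGR-catalysed, NADPH-driven DTNB reduction monitored via TNB absorbance. Enzyme dispensed at 20 nM; compound exposure 15 min at room temperature before reaction start.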
HCMV inh: blocks human cytomegalovirus replication; AID 1259415; 410,000 compounds, 4.5% hits; activity change, negative = inhibition, % at 57.5 µM; HFF cells, HCMV-luciferase reporter, 72 h; active compounds read low; in the data active means activity change below about -60%; inconclusive means no clear call, values can overlap the other calls; inactive means above about -39%
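Cell-based, HFFs, 1000 cells/well, 16 h 37C; cpds in DMSO + HCMV-luc, MOI 1 PFU/cell; 72 h 37C; OneGlo luminescence after 5 min RT; norm. to buffer vs Salinomycin 10uM.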
Pf growth 48h: P. falciparum growth inhibition at 48 hours (one generation). AID 504832. 310,000 compounds, 5.9% hits. P. falciparum luciferase growth in erythrocytes, 48 h. Potency, µM (doses to about 28.7 µM), for the others: at the top dose activity change, negative = inhibition, most hits filed as inhibitors; further: potency means the concentration at half of the fitted maximal effect
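Erythrocytes infected with P. falciparum carrying an integrated firefly luciferase reporter (2% hematocrit, 0.1% parasitemia final) were exposed to compounds in RPMI 1640 with 0.5% Albumax at 37 C, 5% CO2. Growth inhibition was scored as reduced luminescence.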
Pf growth 96h: P. falciparum growth inhibition at 96 hours. P. falciparum luciferase reporter growth, 96 h. 320,000 compounds, 6.9% hits. AID 504834. Potency, µM (series often up to 28.7 µM), without a hit: at the top dose activity change, negative = inhibition, usual class: inhibitors; further: potency means the concentration at half of the fitted maximal effect
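P. falciparum expressing integrated firefly luciferase, in erythrocytes at 2% hematocrit, 0.05% parasitemia, incubated with compounds 96 h at 37 C, 5% CO2. Growth inhibition read as loss of luminescence; two-generation exposure targets delayed-death apicoplast inhibitors.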
FBPA Giardia inh: blocks Giardia fructose-bisphosphate aldolase activity; 290,000 compounds, 0.71% hits; purified Giardia FBPA; Potency, µM (titrated, usually from 59.6 µM), for inactives: at the top dose activity, negative = inhibition, usual class: inhibitors; A8B2U2; further: potency means the concentration at half of the fitted maximal effect; nearly all actives have a fitted effect of over 55% in size
Target sequence (A8B2U2 whole entry, looked up): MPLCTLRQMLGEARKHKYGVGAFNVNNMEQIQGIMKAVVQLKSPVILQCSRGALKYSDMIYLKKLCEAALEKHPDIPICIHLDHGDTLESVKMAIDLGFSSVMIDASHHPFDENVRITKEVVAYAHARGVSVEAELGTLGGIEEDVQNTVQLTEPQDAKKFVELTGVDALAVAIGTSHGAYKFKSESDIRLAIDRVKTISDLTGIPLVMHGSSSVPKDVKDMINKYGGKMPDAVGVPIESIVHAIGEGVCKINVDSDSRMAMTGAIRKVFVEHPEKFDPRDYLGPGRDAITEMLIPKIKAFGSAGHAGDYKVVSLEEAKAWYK
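40 nM FBPA preincubated 10 min at RT with compound (up to 57.5 uM final), then substrate plus GAPDH/TPI/NAD/arsenate coupling and diaphorase/resazurin added. Fluorescence read after 20 min at RT, 525/598 nm.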
Active calls of the source: *; [ ] = dose if it differs, or a comment. In the library only some 14% were active in any assay of this set; here they are far more common. Unless noted, the call rests on the fitted dose curve; in most records, active means well fitted curve in the direction sought with a large enough effect; inconclusive means small, poorly fitted or top-dose-only effect, or another doubt; inactive means no such curve, though single readings can be large; an effect the other way counts as inactive or inconclusive. On the % scale 0 is the no-effect control and ±100 the full control effect.

How did O=C(COc1ccc(Cl)cc1)N/N=C/CCc1ccccc1 do in these assays?
Sm TGR block: 24%; HCMV inh: -2; Pf growth 48h: -11%; Pf growth 96h: -2%; FBPA Giardia inh: 4%

How did N#Cc1ccc(C23CC4(C2)[C@H](CN(CC2CCCCC2)[C@@H]4c2ccccc2)C3c2ccc(Cl)nc2)cc1 (some centres undefined) do in these assays?
Sm TGR block: -26%; HCMV inh: -19; Pf growth 48h: inconclusive; Pf growth 96h: inconclusive; FBPA Giardia inh: 1%

Results for CCC1=[N+](CC(=O)c2ccc(Br)cc2)CCn2c(C)ccc21 ?
Sm TGR block: 18µM*; HCMV inh: -28; Pf growth 48h: 5.9µM*; Pf growth 96h: inconclusive; FBPA Giardia inh: -3%

How did Cc1cc(C)c2c(CCl)cc(=O)oc2c1 do in these assays?
Sm TGR block: 10µM*; HCMV inh: -95*; Pf growth 48h: 5%; Pf growth 96h: 0%; FBPA Giardia inh: -8%

What do the screens show for `Cc1cccc(CCn2c(=O)c3ccccc3n(Cc3ccccc3C)c2=O)c1`?
Sm TGR block: 9%; HCMV inh: 8

Results for Cc1ccc(S(=O)(=O)N2CCN(CC(=O)N(CC(C)C)c3c(N)n(CC(C)C)c(=O)[nH]c3=O)CC2)c(C)c1 ?
Sm TGR block: 6%; HCMV inh: -35; Pf growth 48h: inconclusive; Pf growth 96h: 4.1µM*; FBPA Giardia inh: -6%

How did COC(=O)c1cccc(C23CC4(C2)[C@H](CN(Cc2ccc(C(F)(F)F)cc2)[C@@H]4c2ccccc2)C3c2ccccc2)c1 (some centres undefined) do in these assays?
Sm TGR block: inconclusive; Pf growth 48h: inconclusive; Pf growth 96h: inconclusive; FBPA Giardia inh: 5%

How did Cn1c(Sc2ccc(Cl)cc2)c(C=O)c2ccccc21 do in these assays?
Sm TGR block: -15%; HCMV inh: inconclusive; Pf growth 48h: 12µM*; Pf growth 96h: inconclusive; FBPA Giardia inh: 22%

How did CCOC(=O)C1CCCN(C(=O)c2ccc(-c3ccccc3)cc2)CC1 (centres undefined) do in these assays?
HCMV inh: 4

How did COc1ccccc1NS(=O)(=O)c1cc2c3c(c1)CC(=O)N3CCC2 do in these assays?
Sm TGR block: -2%; HCMV inh: 25; Pf growth 48h: 9.3µM*; Pf growth 96h: 58%; FBPA Giardia inh: 19%

Results for COCCNC(=O)C(C#N)c1nc2ccccc2nc1N1CCCCCC1 (centres undefined) ?
Sm TGR block: 0%; HCMV inh: -28; Pf growth 48h: inconclusive; Pf growth 96h: 32%; FBPA Giardia inh: -19%

Results for Cc1ccc(C)c2[nH]c(=O)c(CN(Cc3cccs3)C(=S)NCc3ccco3)cc12 ?
Sm TGR block: -20%; HCMV inh: 8; Pf growth 48h: 10µM*; Pf growth 96h: 28%; FBPA Giardia inh: 0%

How did CCOC(=O)N1CCC(NC(=O)c2cc(C(=O)NC3CCN(Cc4ccccc4)CC3)ccc2CO)CC1 do in these assays?
Sm TGR block: -14%; HCMV inh: inconclusive; Pf growth 48h: 16%; Pf growth 96h: 10µM*; FBPA Giardia inh: 9%

What do the screens show for `CCc1ccccc1NC(=O)CSc1nc2n[nH]c(C)c2c(=N)n1-c1ccc(OC)cc1`?
Sm TGR block: 1%; HCMV inh: 16; Pf growth 48h: inconclusive; Pf growth 96h: 32%; FBPA Giardia inh: 2%

Results for Cc1cccc(S(=O)(=O)c2c(N)n(Cc3ccco3)c3nc4ccccc4nc23)c1 ?
Sm TGR block: 18µM*; Pf growth 48h: 8.3µM*; Pf growth 96h: -16%; FBPA Giardia inh: -2%

How did O=S(=O)(NCc1ccc(Cl)c(Cl)c1)c1cc(Cl)ccc1N1CC[C@@H](O)C1 do in these assays?
HCMV inh: -25

How did O=C(NCc1ccccc1)c1c[nH]c2ccc(S(=O)(=O)Nc3ccc4c(c3)OCCO4)cc2c1=O do in these assays?
Sm TGR block: -16%; HCMV inh: 14; Pf growth 48h: inconclusive; Pf growth 96h: 15µM*; FBPA Giardia inh: -5%

How did O=C(NC(=S)Nc1ccccc1Br)c1ccco1 do in these assays?
Sm TGR block: 35µM*; HCMV inh: 30; Pf growth 48h: -6%; Pf growth 96h: inconclusive; FBPA Giardia inh: -13%

How did CC(C)CCCC(C)C1CCC2C3CC=C4CC(=O)CC[C@@]4(C)C3CC[C@@]12C (some centres undefined) do in these assays?
FBPA Giardia inh: 0%

How did COc1ccc(CN2CCOCC2)cc1 do in these assays?
Sm TGR block: -27%; HCMV inh: -11; Pf growth 96h: inconclusive; FBPA Giardia inh: -10%

Results for C(=N\N=C\c1ccccn1)/c1ccccn1 ?
Sm TGR block: 0%; HCMV inh: 6; Pf growth 48h: 13µM*; Pf growth 96h: inconclusive; FBPA Giardia inh: -30%

How did O=C(NC(=S)Nc1ccccc1Cl)c1csnn1 do in these assays?
Sm TGR block: 22µM*; HCMV inh: -32; Pf growth 48h: 48%; Pf growth 96h: 57%; FBPA Giardia inh: -11%

How did CCc1noc(C)c1C(=O)Nc1nc(-c2ccc(Cl)cc2Cl)cs1 do in these assays?
Sm TGR block: -9%; HCMV inh: -37; Pf growth 48h: -20%; Pf growth 96h: 47%; FBPA Giardia inh: -7%

Results for CCCCC(=O)NC(c1ccccc1Cl)c1c(O)ccc2ccccc12 (centres undefined) ?
Sm TGR block: -10%; HCMV inh: inconclusive; Pf growth 48h: 10µM*; Pf growth 96h: 62%; FBPA Giardia inh: -4%

How did CN1C2CCC1CC(NC(=O)c1ccc(Cl)cc1)C2 (centres undefined) do in these assays?
Sm TGR block: 13%; HCMV inh: 35; Pf growth 48h: 8%; Pf growth 96h: inconclusive; FBPA Giardia inh: 4%

How did CC(C)Oc1ccccc1/C=N/Nc1ccccc1[N+](=O)[O-] do in these assays?
Sm TGR block: 4%; HCMV inh: 9; Pf growth 48h: inconclusive; Pf growth 96h: 8.3µM*; FBPA Giardia inh: 1%

How did CCCN1CCC(=O)N([C@H](CSc2ccccc2)c2ccccc2)CC1 do in these assays?
Sm TGR block: 40µM*; HCMV inh: -102*; Pf growth 48h: inconclusive; Pf growth 96h: inconclusive; FBPA Giardia inh: 12%

Results for c1cncc(-c2cn(C[C@H]3CC[C@@H]([C@@H]4CC[C@H](Cn5cc(-c6cccnc6)nn5)O4)O3)nn2)c1 ?
Sm TGR block: 4%; HCMV inh: inconclusive; Pf growth 48h: 6%; Pf growth 96h: -13%; FBPA Giardia inh: 8%

Assay outcomes from PubChem.
